In test [1] the target is Calcium and integrin-binding protein 1 (Homo sapiens) (UniProt Q99828). Kind of test: Primary qHTS for Identification of Calcium Integrin Binding Protein 1 (CIB1) Competitor (AID 1508620).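 Further: GST tagged CIB1 binding a fluorescein labelled alphaIIb integrin peptide tracer; top concentration of the series differs between compounds.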 Summed up:
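Fluorescence polarization competition: CIB1-GST (1 uM final) preincubated with compound 15 min at room temperature, then FITC-labeled alphaIIb peptide (100 nM final) added for another 15 min. Polarization read at Ex 480/Em 540.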
A general note: In qHTS, concentration-response curves come from the screen itself.

A short description of test [2]: Primary qHTS for small molecule stabilizers of the endoplasmic reticulum resident proteome: Secreted ER Calcium Modulated Protein (SERCaMP) assay (AID 1508630). A digest of the protocol:
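GLuc-SERCaMP-expressing SH-SY5Y cells, pretreated 16 h with compound, are challenged with thapsigargin to empty ER calcium stores; after 4 h, coelenterazine is added directly to the medium and luminescence is imaged.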

Test [3] can be described thus: Counterscreen qHTS for small molecule stabilizers of the endoplasmic reticulum resident proteome: GLuc-NoTag assay (AID 1508627). Further: potency means the concentration at half of the fitted maximal effect. A digest of the protocol:
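SH-SY5Y cells stably expressing constitutively secreted GLuc (no SERCaMP tag) were pre-incubated 5 h, treated with compound for 19 h, then 100 nM thapsigargin for 4 h at 37C; medium GLuc read by coelenterazine luminescence.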
(Counterscreens check selectivity or assay interference.)

The nature of test [4]: Confirmatory qHTS for small molecule stabilizers of the endoplasmic reticulum resident proteome: Secreted ER Calcium Modulated Protein (SERCaMP) assay (AID 1508628).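 Further: SH-SY5Y cells given compound 16 h then thapsigargin 100 nM for 4 h; series mostly up to about 76 µM; nearly all actives have a fitted effect of over 40% in size.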 From the text: Assay Provider: Brandon K. Harvey Ph.D.
National Institute on Drug Abuse, National Institutes of Health, Baltimore, MD
Endoplasmic reticulum (ER) dysregulation is associated with human pathologies including neurodegenerative, cardiovascular, muscular, and diabetic conditions. Maintenance of ER calcium is critical for functions of the ER and its depletion can lead to loss of ER resident proteins, in a process termed exodosis. Therapeutic compounds capable of attenuating the redistribution of ER proteins under pathological conditions may slow or stop disease progression. To identify such compounds, we performed a quantitative high-throughput screen (qHTS) using the SERCaMP assay, which monitors secretion of ER resident proteins triggered by calcium depletion. […]
8; Detection; Luminescence; ViewLux imaging system […]
7; Gaussia luciferase in the medium was measured by adding 1 ul of 0.5x coelenterazine (final concentration 0.07x) prepared in Gaussia Luciferase Glow Assay Buffer (Pierce), without addition of the Cell Lysis Buffer Reagent.
8; Luminescence was measured using a ViewLux […] CCD imaging system (Perkin Elmer) equipped with clear filters. […]

Test [5] is described as follows: Cell Viability qHTS for small molecule stabilizers of the endoplasmic reticulum resident proteome (AID 1508629).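 Further: human SH-SY5Y neuroblastoma cells carrying the GLuc-SERCaMP reporter; compound exposure about 46 h in total before the viability read.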 Conditions: cell viability counter-screen, 100 nM thapsigargin for final 4 h.
A short description of test [6]: A High-Content qHTS Against Drug Library for the Identification of Small Molecules that Inhibit DYT1 Early Onset Primary Dystonia-Associated Cell Pathology (AID 1645839; calls by dose curve; further: series mostly up to about 46 µM). Summed up: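 Readout: %pathology, the punctate EGFP-TorsinA distribution from imaging, as the primary channel and cell count as the toxicity counterscreen. HEK293 Flp-In cells expressing delE TorsinA were induced with tetracycline and treated with compound for 48 h.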

Test [7] concerns the target Calcium and integrin-binding protein 1 (Homo sapiens) (UniProt Q99828). Kind of test: Validation qHTS for Identification of Calcium Integrin Binding protein 1 (CIB1) Competitor (AID 1508618). A digest of the protocol: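 CIB1-GST (1 uM final) in 5 mM HEPES pH 7.4, 125 mM NaCl, 5 mM CaCl2, 0.01% Tween20 was preincubated 15 min at room temperature with compound (up to 114 uM), then FITC-alphaIIb peptide (100 nM) added for 15 min; fluorescence polarization read.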

Inconclusive results are not listed. A call without a number means that no potency is given here. Values without a mark were called inactive. Activity calls are given as the source filed them. Unless noted, the call rests on the fitted dose curve; in most records, active means well fitted curve in the direction sought with a large enough effect; inconclusive means small, poorly fitted or top-dose-only effect, or another doubt; inactive means no such curve, though single readings can be large; an effect the other way counts as inactive or inconclusive.

Sequence of Calcium and integrin-binding protein 1 (Homo sapiens) (Q99828 whole entry, looked up): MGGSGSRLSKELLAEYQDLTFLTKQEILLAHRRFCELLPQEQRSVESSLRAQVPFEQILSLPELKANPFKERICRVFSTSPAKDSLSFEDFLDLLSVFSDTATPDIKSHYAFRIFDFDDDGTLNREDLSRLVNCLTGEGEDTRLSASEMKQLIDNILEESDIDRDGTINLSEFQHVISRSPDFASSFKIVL

Consider `Cc1cc(Nc2cc(N3CCN(C)CC3)nc(C=Cc3ccccc3)n2)n[nH]1`, for which the result in test [1] was inactive. Also, the Potency result in test [2] is “inactive”.
In the case of `Cc1cc(N2CCOCC2)cc2[nH]c(-c3c(NC[C@@H](O)c4cccc(Cl)c4)cc[nH]c3=O)nc12`, in test [1], the outcome was inactive. For the same compound, the Potency entry in test [2] is “inactive”.
As for `CCCCCN(CCC12CC3CC(CC(C3)C1)C2)C(=O)NCCCc1ccncc1`, the result in test [1] was inactive.
The same measure, in the same setting: then `CN(C)CCCN=c1c2ccccc2n(C)c2[nH]c(=O)n(C)c(=O)c12`, with “inactive”.
Take `CC(C)(C)OC(=O)Nc1ccc(-c2cc(C(=O)NCCCCCCC(=O)NO)no2)cc1`: the outcome in test [1] was inactive. Further, in test [2], the Potency result was “inactive”.
With `CC(C)=CCCC(C)=CCCC(C)=CCSc1ccccc1C(=O)O`, in test [1], the result was inactive.
Regarding `O=C(CCCCCCNC(=O)c1cnc(N(c2ccccc2)c2ccccc2)nc1)NO`, in test [1], the result was inactive. In addition, in test [2], the Potency entry was “inactive”.
For `CC(=O)OCCN1C(=O)c2c(C)nc3ccc(S(=O)(=O)N4CCOCC4)cc3c2C1=O`, the result in test [1] was inactive. In addition, the Potency result in test [2] is “inactive”.
As for `C=CCn1c(=O)c2cnc(Nc3ccc(N4CCN(C)CC4)cc3)nc2n1-c1cccc(C(C)(C)O)n1`, the outcome in test [1] was inactive. For the same compound, in test [2], the Potency entry is “inactive”.
For the compound `O=C(O)CCCc1c[nH]c2ccccc12`, the result in test [1] was inactive.
Turning to `O=C(CCCCCCC(=O)Nc1ccc([C@H]2O[C@@H](CSc3nc(-c4ccccc4)c(-c4ccccc4)o3)C[C@@H](c3ccc(CO)cc3)O2)cc1)NO`, the outcome in test [1] was inactive.
Take `Cc1c(NC(=O)OC[C@@H]2COCCN2)cn2ncnc(Nc3ccc4c(cnn4Cc4cccc(F)c4)c3)c12`: in test [1], the outcome was inactive. Further, the Potency result in test [2] was “inactive”.
Turning to `Cc1ccc(NC(=O)C2(c3ccc4c(c3)OC(F)(F)O4)CC2)nc1-c1cccc(C(=O)O)c1`, the result in test [1] was inactive.
In the case of `CC(=O)SC[C@@H](C)C(=O)N1CCC[C@H]1C(=O)N[C@@H](Cc1ccccc1)C(=O)O`, the result in test [1] and in test [4] was inactive. For the same compound, the Potency entry in test [3], in test [2] and in test [6] was “inactive” throughout. Besides, the max response in test [5] was 10.6%.
Regarding `O=c1c2ccccc2nc2n1CCc1c-2[nH]c2ccccc12`, the result in test [7] and in test [1] was inactive. In test [2], the Potency result is “inactive”.
Regarding `CC(=O)OCC(=O)[C@@]1(O)[C@H](C)C[C@H]2[C@@H]3C=C(C)C4=Cc5c(cnn5-c5ccccc5)C[C@]4(C)[C@@H]3[C@@H](O)C[C@@]21C`, the result in test [1] was inactive. For the same compound, the Potency result in test [2] is “inactive”.
Take `O=C(c1cncc(Br)c1)N1CCC(N2CCCC2)CC1`: the result in test [1] was inactive.
As to `COc1cc2c(NC3CCN(C(C)C)CC3)nc(C3CCCCC3)nc2cc1OCCCN1CCCC1`, in test [1], the result was inactive. Besides, in test [2], the Potency result was “inactive”.
`O=C(O)[C@H](Cc1c[nH]c2ccccc12)N1C(=O)c2ccccc2C1=O`: in test [1], the outcome was inactive. Also, in test [2], the Potency result was “inactive”.
With `OCc1ccc(-c2ccc(-c3ccc(CO)s3)o2)s1`, the result in test [1] was inactive.
Consider `COc1cc(C(C)C)c2c(c1)S(=O)(=O)N(COc1cc(=O)n3cccc(OCCN4CCCCC4)c3n1)C2=O`, for which the outcome in test [1] and in test [4] was inactive. For the same compound, the Potency in test [3] is 39.8 µM (active). The Potency entry in test [2] is “inactive”.
For the compound `Cc1ccc(S(=O)(=O)Nc2cc(Cl)ccc2C(=O)Nc2nc(-c3ccccc3)cs2)cc1`, in test [1], the result was inactive.
Regarding `CCOc1cc2ncc(C#N)c(Nc3ccc(F)c(Cl)c3)c2cc1NC(=O)C=CCN(C)C`, the result in test [1] was inactive. Moreover, the Potency entry in test [2] is “inactive”.
Consider `Cc1cn(-c2cc(NC(=O)c3ccc(C)c(Nc4nccc(-c5cccnc5)n4)c3)cc(C(F)(F)F)c2)cn1`, for which the result in test [1] was inactive.
Regarding `CC(C)c1ccc(Cn2ccc3c4c(N)nc(NC5CC5)nc4ccc32)cc1`, the outcome in test [1] was inactive. Besides, the Potency result in test [2] is “inactive”.
As to `COC(=O)C[C@](O)(CCCC(C)(C)O)C(=O)O[C@@H]1C(OC)=C[C@]23CCCN2CCc2cc4c(cc2[C@H]13)OCO4`, the outcome in test [1] was inactive. Further, the Potency result in test [2] was “inactive”.
For `Cc1nc(Nc2n[nH]c3c2CN(C(=O)N[C@H](CN(C)C)c2ccccc2)C3(C)C)c2sccc2n1`, the result in test [1] was inactive. Also, in test [2], the Potency entry is “inactive”.
As for `CC1(C)O[C@@H]2C[C@@H]3[C@H]4C[C@@H](F)C5=CC(=O)C=C[C@]5(C)[C@@]4(F)[C@@H](O)C[C@]3(C)[C@]2(C(=O)CO)O1`, the outcome in test [1] was inactive. Moreover, in test [2], the Potency entry was “inactive”.
Turning to `Cn1c2ccccc2c2c3c(c4c5ccccc5n(CCC#N)c4c21)CNC3=O`, the outcome in test [1] was inactive. In test [2], the Potency result is “inactive”.
Take `COc1ccc(OC)c(-c2nnc3ccc(-c4ccc(OC)c(O[C@@H]5CCOC5)c4)nn23)c1`: the result in test [1] was inactive.
Consider `C[C@]1(CO)CN(c2cc(C(=O)Nc3ccc4c(c3)-c3c(c(C(N)=O)nn3-c3ccc(F)cc3)CC4)c(Cl)cn2)C[C@@]1(C)CO`, for which, in test [1], the outcome was inactive. Also, the Potency entry in test [2] is “inactive”.
For `CCCCOc1c(C(=O)c2c(F)cc(C)cc2F)cnc2n[nH]cc12`, the result in test [1] was inactive.
Turning to `COc1cc2c(Oc3ccc4[nH]c(C)cc4c3F)ncnc2cc1OCCCN1CCCC1`, the result in test [1] was inactive. Also, in test [2], the Potency result is “inactive”.
For `CN(c1ncccc1CNc1nc(Nc2ccc3c(c2)CC(=O)N3)ncc1C(F)(F)F)S(C)(=O)=O`, in test [1], the result was inactive. Further, in test [2], the Potency result is “inactive”.
As to `O=C(NC1CCNCC1)c1[nH]ncc1NC(=O)c1c(Cl)cccc1Cl`, the outcome in test [1] was inactive.
In the case of `CC(NCc1ccc2c(c1)nc(NC(=O)c1ccc(-c3cn[nH]c3)s1)n2CC(C)(C)O)C(C)(C)C` (stereo unspecified), the outcome in test [1] was inactive. Further, in test [2], the Potency result was “inactive”.
Take `Nc1ccccc1NC(=O)c1ccc(CNC(=O)OCc2cccnc2)cc1`: the outcome in test [1] was inactive. In test [2], the Potency entry was “inactive”.
With `O=C(NCCS(=O)(=O)c1ccc(C(F)(F)F)cn1)c1ccc(Cl)cc1`, the outcome in test [1] was inactive.
For `COc1cc(OC2CCN(C)CC2)ccc1Nc1ncc2c(n1)n(C1CCCC1)c(=O)n2C`, the outcome in test [1] was inactive. In addition, the Potency result in test [2] is “inactive”.
